In PubChem BioAssay AID504607 (Sanford-Burnham Center for Chemical Genomics, 2011) one finds inhibition data, which are given here for 9 compounds.

Hit rate of the full screen: of about 6,200 compounds, about 4,800 (77%) were called active.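 Rule for the calls: active = mean inhibition at 8 µM reaching about 37%, which flags the compound as non-specific (limit read from the data); inactive = the rest.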 The set was probably picked from earlier hits. Only a sample is shown.

The nature of the assay: full-length luciferase signal inhibition, confirmation, counter-screen for Mdm2/MdmX interaction inhibitor project, cell-based, single concentration, SaOS-2 (AID 504607).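 Note: p53-null SaOS-2 cells with luciferase driven by a doxycycline-inducible promoter; compound on cells about two nights before reading with doxycycline added after day one.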 To be noted: SaOS-2 full-length luciferase counterscreen, luminescence; at 8 µM; stronger effect = higher value. On the technique in general: A counterscreen serves to expose hits that act by an unwanted route or on another target.
Broadly, the inhibition is the relative decrease from the control value, in per cent. As for `O=C1NC(=O)N(CCc2ccc(F)cc2)C(=O)/C1=C/C=C/c1ccccc1`, the inhibition is 83.8% (active).

Take `CNC(=O)O/N=C(\N)Cc1csc2ccccc12`: the inhibition was 81.2% (active).

Take `CCOc1ccc(-c2cc(C)[n+](CCN(CC)CC)c(-c3ccc(OCC)cc3)c2)cc1`: the inhibition was 22.3% (inactive).

Take `CCCCCCCCCCCCn1ccc(=N)cc1`: the inhibition was 52.1% (active).

Consider `O=Cc1cn(Cc2ccc(F)cc2Cl)c2ccccc12`, for which the inhibition is 35.1% (inactive).

In the case of `O=C1C2(Cl)C3(Cl)C4(Cl)C(Cl)(Cl)C5(Cl)C3(Cl)C1(Cl)C5(Cl)C24Cl` (centres undefined), the inhibition is 46.6% (active).

`COC(=O)C1=C(c2ccc(F)cc2OCc2ccccc2)C[C@@H]2CC[C@H]1N2C(=O)NCc1ccc2[nH]ccc2c1`: the inhibition is 94.7% (active).

In the case of `CNC(=O)O/N=C(\N)Cc1csc2ccc(Cl)cc12`, the inhibition is 126% (active).

Take `Cc1cc2ccccn2c1C(C[N+](=O)[O-])c1c(F)cccc1Cl` (centres undefined): the inhibition is 29.6% (inactive).
